Assay results reported in PubChem BioAssay AID1992 (Sanford-Burnham Center for Chemical Genomics, 2009).
About 350 (0.7%) of roughly 50,000 compounds were called active. No stated cut-off is given here; in the data, active means inhibition above about 60%; inactive means the rest. The entries come from a sample that favours actives as a whole.

target: Dual specificity protein phosphatase 3 (Homo sapiens) (UniProt P51452); assay: human DUSP3 activity blockers – biochemical, colorimetric, HTS, primary screen (AID 1992); details: recombinant VHR phosphatase, colorimetric substrate read-out; at 20 µM; stronger effect = higher value
Sequence (P51452 whole entry, looked up): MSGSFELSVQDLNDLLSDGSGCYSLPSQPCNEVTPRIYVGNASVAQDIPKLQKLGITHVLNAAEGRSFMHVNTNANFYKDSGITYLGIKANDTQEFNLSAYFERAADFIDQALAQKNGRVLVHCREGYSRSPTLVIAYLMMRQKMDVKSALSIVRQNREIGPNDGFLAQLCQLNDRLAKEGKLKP

Row | SMILES | inhibition
1 | COc1ccc(C(=O)NC2CC(C)(C)NC(C)(C)C2)cc1OC | -52.9% (inactive)
2 | COc1ccc(NC(=O)/C=C/c2cccc([N+](=O)[O-])c2)cc1 | -2.5% (inactive)
3 | CC(=O)N(C1=C(Cl)C(=O)c2ccccc2C1=O)c1cccc(Br)c1 | 84.5% (active)
4 | CCOC(=O)c1c(NC(=O)Cc2ccc(Cl)cc2)sc(C(=O)Nc2ccccc2OC)c1C | 103% (active)
5 | O=C(Nc1cccc(O)c1)c1cccnc1 | -14.8% (inactive)
6 | COC(=O)c1cc(C(=O)Nc2ncccc2C)cc([N+](=O)[O-])c1 | 7.6% (inactive)
7 | CN(C)/C=C(/Cl)C=C1C(=O)c2ccccc2C1=O | -2.3% (inactive)
8 | O=C(NN1CCOCC1)c1cccc(F)c1 | -10.6% (inactive)
9 | Cc1ccc(/C=C2/C=C(c3ccccc3)OC2=O)o1 | 74.2% (active)
10 | C=C(C)COc1ccc2oc(-c3ccccc3)c(C(=O)O)c2c1 | -5.7% (inactive)
11 | Clc1cccc(CN2CCN(C3CCN(Cc4ccccc4)CC3)CC2)c1 | -6.2% (inactive)
12 | Nc1nnc(CCC(=O)c2ccccc2)s1 | 78.1% (active)
13 | Oc1ccc(Br)cc1/C=N/Nc1ccccn1 | -11% (inactive)
14 | O=C(CCc1n[nH]c(=O)[nH]c1=O)N/N=C/c1ccc([N+](=O)[O-])cc1 | -17.4% (inactive)
15 | Nc1nnc(SCC(=O)NCc2ccccc2)s1 | -7% (inactive)
16 | CC1=NN(c2ccc(S(N)(=O)=O)cc2)C(=O)/C1=C\c1ccc(-c2ccc(C(=O)OC(C)C)cc2)o1 | -1.6% (inactive)
17 | O=C(N/N=C/c1ccc(-c2cccc(Cl)c2)o1)c1cccnc1 | -17.2% (inactive)
18 | CC1CCCC(C)C1NC1=C(Cl)C(=O)c2ccccc2C1=O (stereo not given) | -2.5% (inactive)
19 | CCOC(=O)c1c(N2C(=O)C3CC(C)=C(C)CC3C2=O)sc2c1CCCC2 (stereo not given) | -3.1% (inactive)
20 | Cc1nc2cc(-c3ccc(Br)cc3)[nH]n2c(=O)c1C | 10.2% (inactive)
21 | NC(=O)C1CCN(S(=O)(=O)c2ccc3ccccc3c2)CC1 | -3.8% (inactive)
22 | CC1=NN(c2ccc(S(N)(=O)=O)cc2)C(=O)/C1=C\c1ccc(-c2ccc(Cl)c(C(=O)O)c2)o1 | -1.9% (inactive)
23 | COc1ccc(OC)c(/C=C/C(=O)Nc2ccc(N(C)C)cc2)c1 | -29.5% (inactive)
24 | COc1ccc(C(=O)Nc2ccc3oc(-c4cc(Cl)c(OC)c(Cl)c4)nc3c2)cc1OC | 45.4% (inactive)
25 | CC12CCC(CC1=O)C(C)(C)N2 (stereo not given) | -18.3% (inactive)
26 | O=C(Nc1cccc2ccccc12)c1ccc(-c2ccccc2)cc1 | -1.1% (inactive)
27 | COc1ccc(N/C(C)=C/C(=O)c2ccc(F)cc2)cc1 | -8.4% (inactive)

Row | SMILES | inhibition
28 | Cc1cc(/C=C2/NC(=O)NC2=O)c(C)n1-c1ccc(Cl)cc1 | -8.6% (inactive)
29 | Cc1ccc(S(=O)(=O)c2ccc(Oc3ccc(Cl)cc3)cc2)cc1 | -26.6% (inactive)
30 | COc1ccc(NC(=O)c2cccc(Cl)c2Cl)cc1OC | 1.3% (inactive)
31 | CC(=O)c1nc2cc([N+](=O)[O-])ccc2n1Cc1ccccc1 | -31% (inactive)
32 | CCCOC(=O)c1ccc(NC(=O)c2ccc(OCc3ccccc3)cc2)cc1 | 109% (active)
33 | C#CCn1cc(/C=C(/C#N)C(=O)Nc2ccc(Cl)cc2)c2ccccc21 | -3.6% (inactive)
34 | CCOC(=O)C1=C(C)N=c2s/c(=C\c3cc(OC)c(O)c(OC)c3)c(=O)n2C1c1ccccc1 (stereo not given) | 35.5% (inactive)
35 | COc1ccc(N2C(=O)C3C4C=CC(C4=C(C)C)C3C2=O)c([N+](=O)[O-])c1 (stereo not given) | 4.6% (inactive)
36 | O=C(/C=C\Nc1ccccn1)c1ccc2c(c1)OCO2 | -7.8% (inactive)
37 | COc1ccc(C2C(C(=O)/C=C/c3ccccc3)=C(O)C(=O)N2CCCCCC(=O)O)c(OC)c1 (stereo not given) | 29.2% (inactive)
38 | O=[N+]([O-])c1ccc(OCC(O)Cn2cnc3ccccc32)cc1 (stereo not given) | 39% (inactive)
39 | CC1=NN(c2ccc(S(N)(=O)=O)cc2)C(=O)/C1=C\c1ccc(-c2cc([N+](=O)[O-])ccc2C)o1 | 77.1% (active)
40 | COC(=O)C1=NNC2(C)C(=O)N(c3ccccc3OC)C(=O)C12 (stereo not given) | 97% (active)
41 | COc1ccc(C(=O)Nc2ccc3nn(-c4ccc(C)c(Cl)c4)nc3c2)cc1[N+](=O)[O-] | -21.1% (inactive)
42 | O=C(O)c1cc(-c2ccc(/C=N/Nc3ccc(Cl)c(Cl)c3)o2)ccc1Cl | 89.1% (active)
43 | COc1ccc(CN=CC2=C(O)CC(c3ccccc3)CC2=O)cc1 (stereo not given) | 15.4% (inactive)
44 | O=C1N=c2ccc(I)cc2=C1c1[nH]c(=S)[nH]c1O | -37.4% (inactive)
45 | Fc1cnc(NN=Cc2cccs2)nc1N1CCOCC1 | -10.8% (inactive)
46 | COc1ccc(N2C(=O)c3cccc4cccc(c34)C2=O)cc1OC | 7.9% (inactive)
47 | O=C(Nc1cc(C(F)(F)F)cc(C(F)(F)F)c1)c1ccco1 | -7.4% (inactive)
48 | CCc1ccc(NC(=O)C(=O)NCCN2CCOCC2)cc1 | 12.8% (inactive)
49 | COC(=O)C1=C(C)N=c2s/c(=C\c3cc(OC)c(OC)cc3[N+](=O)[O-])c(=O)n2C1c1ccccc1 (stereo not given) | -6% (inactive)
50 | Cc1nc2cc(S(N)(=O)=O)ccc2n1-c1ccccc1 | 0.2% (inactive)
51 | O=C(NCCCn1ccnc1)c1cc2c(ccc3ccccc32)oc1=O | -14.2% (inactive)
52 | Cn1/c(=N/N=C/c2cc(Br)ccc2O)sc2ccccc21 | 114% (active)
53 | O=C1C=CC(=O)N1Nc1c(Cl)cc(Cl)cc1Cl | 102% (active)
54 | CCOC(=O)c1ccc(NC(=O)c2cc(OCC)cc(OCC)c2)cc1 | -14.7% (inactive)

Row | SMILES | inhibition
55 | COc1ccccc1C1CC(c2ccc(F)cc2)=NN1c1ccccc1 (stereo not given) | -3.2% (inactive)
56 | O=C(Nc1ccccc1C(=O)O)c1ccc(NC(=O)c2cccs2)cc1 | -7.6% (inactive)
57 | CC(=O)Nc1ccc(N2C(=O)C3C4C=CC(CC4)C3C2=O)cc1 (stereo not given) | -14% (inactive)
58 | COc1cc(/C=c2\sc3nc4c(C)cc(C)cc4n3c2=O)cc(Br)c1O | -5.5% (inactive)
59 | CC1=C(C(=O)Nc2ccc(C)cc2)C(c2ccc([N+](=O)[O-])cc2)NC(=O)N1 (stereo not given) | -6.8% (inactive)
60 | COc1ccc(/C=C2/C(C)=C(C#N)c3nc(N)c(C#N)c(C)c32)cc1OC | 24% (inactive)
61 | Cc1ccc(N2C(=O)/C(=C/N3CCOCC3)c3ccccc3C2=O)cc1 | 13.6% (inactive)
62 | COC(=O)Cn1cc(/C=C2\C(=O)NC(=O)N(c3cc(C)cc(C)c3)C2=O)c2ccccc21 | -5.9% (inactive)
63 | CCOC(=O)c1c(NC(=O)Cc2ccc(Cl)cc2)sc(C(=O)Nc2cccc(OC)c2)c1C | -1.7% (inactive)
64 | CC(=O)c1sc(NC(=O)c2cc(Cl)ccc2[N+](=O)[O-])nc1C | 4.8% (inactive)
65 | O=C1/C(=C/c2ccc(-c3ccc(Cl)cc3C(=O)O)o2)Sc2ccccc21 | 15.2% (inactive)
66 | Nc1ccc2nc(Sc3nc4ccc([N+](=O)[O-])cc4s3)sc2c1 | -10.9% (inactive)
67 | CC1=NN(c2cccc(Cl)c2)C(=O)/C1=C\c1c(C)[nH]n(-c2ccccc2)c1=O | -29.9% (inactive)
68 | COc1ccc(NC(=O)C2=C(C)NC(=O)NC2c2ccc(OC)cc2)cc1 (stereo not given) | 24.2% (inactive)
69 | COc1ccc(Nc2ncnc3ccc(Br)cc23)cc1 | 0.8% (inactive)
70 | C/C(=N\NC(=O)c1cccc(Cl)c1)c1ccccc1O | -3.8% (inactive)
71 | CCN(CC)C(=O)CSc1nc(O)c(Cc2ccccc2)c(=O)n1-c1ccc(OC)cc1 | 26.5% (inactive)
72 | COc1ccccc1NC(=O)C1=C(C)Nc2sc(C#N)c(N)c2C1c1ccco1 (stereo not given) | 4.4% (inactive)
73 | C/C(=C\C(=O)c1ccc(Br)cc1)Nc1ccccc1F | 4.7% (inactive)
74 | O=C(CSc1ccccc1C(=O)O)c1ccc(-c2ccccc2)cc1 | 2.1% (inactive)
75 | Cc1ccc(-c2ccc(/C=C3\Sc4ccccc4C3=O)o2)c([N+](=O)[O-])c1 | -37.5% (inactive)
76 | COC(=O)Nc1ccc(S(=O)(=O)N2CCN(c3ccccc3OC)CC2)cc1 | -59.1% (inactive)
77 | COc1ccc(N2C(=O)C=CC2=O)c([N+](=O)[O-])c1 | 58.9% (active)
78 | CCOc1ccc(N2C(=O)NC(=O)/C(=C/c3ccc(-c4ccccc4[N+](=O)[O-])o3)C2=O)cc1 | 19% (inactive)
79 | Cc1cc(C)c(NS(=O)(=O)c2ccc3ccccc3c2)c(C)c1 | -0.6% (inactive)
80 | CCOC(=O)COc1ccc(/C=N\n2nnnc2N)cc1OC | -44.1% (inactive)
81 | O=C(O)CCC(=O)Nc1cc(Cl)cc(Cl)c1 | 11.1% (inactive)

Row | SMILES | inhibition
82 | Cc1ccc(S(=O)(=O)NCCNS(C)(=O)=O)cc1[N+](=O)[O-] | -9.6% (inactive)
83 | Cc1cc(Cl)ccc1NC1=CC(=O)CC(c2ccccc2)C1 (stereo not given) | -7.1% (inactive)
84 | CCOc1ccc(-c2cc(C(=O)Nc3ccncc3)c3ccccc3n2)cc1 | -20.9% (inactive)
85 | COc1ccccc1-n1c(=S)[nH]c2ccccc2c1=O | 5.2% (inactive)
86 | CCOC(=O)c1c(NC(=O)C23CC4CC(CC(C4)C2)C3)sc(C(=O)Nc2ccccc2OC)c1C | 120% (active)
87 | O=C(NCc1ccccn1)Nc1ccc(Cl)cc1 | 25.4% (inactive)
88 | COc1cccc(N2C(=O)C=CC2=O)c1 | 49.6% (inactive)
89 | COc1ccc([N+](=O)[O-])cc1NC(=O)CCc1ccccc1 | -10.6% (inactive)
90 | O=C(CSc1nc2ccccc2c(=O)n1-c1ccccc1)Nc1ccccc1 | -19.9% (inactive)
91 | CC(=O)N1c2ccc3ccccc3c2C2C=CCC2C1c1ccc(F)cc1 (stereo not given) | -6.5% (inactive)
92 | Cc1cc(C=C2C(=O)NC(=S)NC2=O)c(C)n1-c1ccc(F)cc1 | 0.6% (inactive)
93 | O=C1NC(=S)N(c2ccc(Cl)cc2)C(=O)/C1=C/c1ccc(-c2ccccc2C(=O)O)o1 | 95.3% (active)
94 | O=C(CN(c1cccc(Br)c1)S(=O)(=O)c1ccccc1)N1CCOCC1 | -30.2% (inactive)
95 | O=C(Nc1ncc(Br)cc1Br)c1cccc2ccccc12 | 101% (inactive)
96 | O=C(O)CCCCCN1C(=O)C(=O)/C(=C(/O)c2ccc(F)cc2)C1c1cccc([N+](=O)[O-])c1 (stereo not given) | 5% (inactive)
97 | CCOC(=O)c1c(NC(=O)c2ccccc2C)sc(C(=O)Nc2ccccc2OC)c1C | -2.4% (inactive)
98 | Cc1cc(/C=C2/NC(=S)NC2=O)c(C)n1-c1ccc(N2CCOCC2)cc1 | 61.6% (active)
99 | Cc1cc(C)cc(OCCCCNC(C)(C)C)c1 | -33.4% (inactive)
100 | O=C(O)c1cc(-c2ccc(C=C3C(=O)c4ccccc4C3=O)o2)ccc1O | 9.3% (inactive)
101 | COc1ccc(OC)c(-n2c(O)c(C=Nc3cccc(C)c3)c(=O)[nH]c2=O)c1 | -17.5% (inactive)
102 | COc1cc(NC(=O)c2ccc(-c3ccc([N+](=O)[O-])cc3C)o2)ccc1NC(=O)c1ccco1 | -3.8% (inactive)
103 | CCOC(=O)C1=C(O)CSC1=Nc1cccc(Cl)c1 | -1.6% (inactive)
104 | CCC(=O)N(CCC1(c2ccc(F)cc2)CCOC(C)(C)C1)Cc1ccc(OC)c(OC)c1 (stereo not given) | -8.3% (inactive)
105 | Cc1cc(C)c2nc3s/c(=C\c4ccc(N(C)C)cc4)c(=O)n3c2c1 | -22.7% (inactive)
